# TRb-SRC2 inh: TRbeta-SRC2 interaction inhibition; TRbeta-SRC2 peptide binding, fluorescence polarization; receptor liganded with 1 µM T3; Potency, µM (titrated, usually from 106 µM), hits mostly inhibitors; 280,000 compounds, 0.065% hits; AID 1469; also: nearly all actives have a fitted effect of over 50% in size
# Target sequence (P10828 whole entry, looked up): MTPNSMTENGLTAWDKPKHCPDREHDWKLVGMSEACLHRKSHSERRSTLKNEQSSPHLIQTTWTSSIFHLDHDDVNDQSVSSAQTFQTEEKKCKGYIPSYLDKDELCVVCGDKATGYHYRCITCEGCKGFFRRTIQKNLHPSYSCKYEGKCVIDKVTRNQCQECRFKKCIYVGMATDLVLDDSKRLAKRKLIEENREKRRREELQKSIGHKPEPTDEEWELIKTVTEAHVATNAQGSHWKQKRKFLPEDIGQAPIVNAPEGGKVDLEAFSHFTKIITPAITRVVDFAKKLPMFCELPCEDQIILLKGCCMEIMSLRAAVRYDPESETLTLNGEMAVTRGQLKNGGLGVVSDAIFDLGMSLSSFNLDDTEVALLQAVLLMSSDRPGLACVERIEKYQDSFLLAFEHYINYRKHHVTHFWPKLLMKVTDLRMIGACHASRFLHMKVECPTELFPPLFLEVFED
#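 Decrease in fluorescence polarization of 20 nM Texas Red SRC2 coactivator peptide flagged inhibition of its binding to 0.6 uM TRb LBD; 1 uM T3 included, incubation 5 hr, ex 555/em 632 nm.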
# Tau fibril FP: tau fibrillization inhibition (FP). K18 P301L tau heparin fibrillization, Alexa594 FP, 6 h. Potency, µM (highest dose often 57.7 µM), most hits filed as inhibitors. 280,000 compounds, 0.39% hits; also: nearly all actives have a fitted effect of over 55% in size
# Target sequence (P10636 561-689 P618L limits assumed): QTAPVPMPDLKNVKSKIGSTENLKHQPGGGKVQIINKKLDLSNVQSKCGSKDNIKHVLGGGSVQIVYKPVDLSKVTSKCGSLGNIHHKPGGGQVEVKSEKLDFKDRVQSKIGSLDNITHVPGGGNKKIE
#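 Heparin (20 uM) drove fibril formation of recombinant tau K18 P301L, 15 uM unlabeled with 0.24 uM Alexa 594 label, for 6 hr at 37 C in 100 mM sodium acetate pH 7. Fluorescence polarization (555/632 nm) read 1 hr after 30 uM ThT.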
# Tau fluor cs: counter-screen for tau fibril formation inhibitors | 280,000 compounds, 0.93% hits | Potency, µM (series often up to 57.7 µM) | tau K18 P301L Alexa594 fluorescence, heparin fibrillization; also: nearly all actives have a fitted effect of over 55% in size
#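 Human tau K18 P301L (15 uM unlabeled, 0.24 uM Alexa 594-labeled) in 100 mM sodium acetate pH 7 with 20 uM heparin, 6 hr at 37 C. ThT 30 uM added, 1 hr ambient; Alexa 594 FP and total fluorescence read at 555/632 nm.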
# GoLoco inh red: inhibitors of human Gai1-RGS12 GoLoco interaction (red fluorophore); Gai1:RGS12 GoLoco peptide FP, rhodamine, 10 min; Potency, µM (top dose mostly 61.6 µM), hits mostly inhibitors; 230,000 compounds, 0.44% hits; AID 880; active = well fitted inhibition curve with a large enough effect, not every such curve was filed as active; inactive = no such curve, though single readings can be large or run the other way; also: nearly all actives have a fitted effect of over 30% in size
# Tau ThT inhib: blocks human tau fibril formation measured by thioflavin T; Potency, µM (top dose mostly 57.4 µM), most hits filed as inhibitors; P10636; 270,000 compounds, 2.1% hits; AID 1460; recombinant tau K18 P301L, heparin-induced fibrillization, ThT fluorescence; also: nearly all actives have a fitted effect of over 55% in size
#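 Fibril formation assay: tau K18 P301L at 15 uM with trace Alexa 594 label, heparin inducer 20 uM, pH 7 sodium acetate buffer, 37 C for 6 hr; endpoint ThT signal.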
# TR SRC2 fluor cs: alters Texas Red total fluorescence, flagging assay interference; TRb/SRC2 Texas Red total fluorescence interference; Potency, µM (series often up to 106 µM); 280,000 compounds, 0.29% hits; AID 1479; active = well fitted curve in either direction with a large enough effect; inconclusive = small, poorly fitted or top-dose-only effect
#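 Human TRβ ligand-binding domain (0.6 uM) and Texas Red SRC2 peptide (20 nM) in Tris buffer with 1 uM T3 and 5% DMSO were incubated with pinned compound for 5 hr at ambient temperature. Total fluorescence was computed as S + 2P (555/632 nm).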
# A number is an active result; i = inactive; ? = inconclusive; nt = no result shown; [ ] = remark or other dose. Rows were chosen to be rich in hits. Some 3.1% of all compounds tested hit in one or more screens of this group. Unless noted, calls follow the shape of the dose curve; as a rule, active = well fitted curve in the direction sought with a large enough effect; inconclusive = small, poorly fitted or top-dose-only effect, or another doubt; inactive = no such curve, though single readings can be large; an effect the other way counts as inactive or inconclusive.
SMILES,TRb-SRC2 inh,Tau fibril FP,Tau fluor cs,GoLoco inh red,Tau ThT inhib,TR SRC2 fluor cs
COC1=C(Nc2ccc(OC)cc2)C(=O)c2ccccc2C1=O,i,?,?,i,11µM,i
Oc1ccc(/C=N/Nc2cc(N3CCCC3)nc(N3CCCC3)n2)cc1,i,i,17.8µM[quencher],i,?,i
COc1cc(Cl)c(NC(=O)c2cc(S(=O)(=O)N3CCCCC3)c[nH]2)c(OC)c1,i,i,?,nt,i,20µM[quencher]
COc1ccccc1NC(=O)c1sc2nc(-c3cc4cc(Cl)ccc4oc3=O)[nH]c(=O)c2c1C,i,i,i,nt,i,17.8µM[quencher]
NC(=S)COc1ccccc1,i,i,i,22µM,i,i
Cc1ccc2cc(CN(Cc3ccc4c(c3)OCO4)Cc3nnnn3Cc3ccco3)c(=O)[nH]c2c1,i,i,i,i,i,i
COc1ccccc1C1CCN(c2ccc([N+](=O)[O-])c(OC)c2)CC1,i,i,?,i,8.9µM,i
CC1(C)C(=O)OC(c2cc(Br)ccc2O)C(C)(C)C1=O (stereo not drawn),i,i,i,i,i,i
COc1ccc(Nc2ncc(C(=O)Nc3cc(Cl)c(OC)cc3OC)c3ccccc23)cc1,i,?,?,nt,i,i
CN(Cc1ccco1)c1ccnc(-c2ccoc2)n1,i,?,?,i,22.4µM,i
COc1ccc(-c2cnnc(N/N=C/c3ccc(O)c(OC)c3)n2)cc1,i,i,?,i,1.8µM,i
CC(C)CC(=O)Nc1nnc(S(=O)(=O)N2CCCCCC2)s1,i,i,i,nt,2.8µM,i
CN(C)c1ccc(C(=S)NCc2ccco2)cc1,i,i,?,i,10µM,i
COc1ccccc1NS(=O)(=O)c1cccc(NC(=O)Nc2ccc(Cl)cc2)c1,i,28µM,?,i,i,i
Cc1cc(C)n2nc(N)c(N=Nc3ccccc3)c2n1,i,i,i,i,14µM,i
Cc1cccc(/N=C/c2c(O)c3ccccc3oc2=O)n1,i,i,i,i,i,i
O=c1cc(N=Nc2ccc(Cl)cc2)[nH]c(=O)[nH]1,i,?,?,i,11µM,i
Nc1nn(-c2ccccc2)c(N)c1N=Nc1ccccc1F,i,i,?,i,4.5µM,i
Cc1cc(C(=O)Nc2ccc(N3CCCC3)c(Cl)c2)ccc1[N+](=O)[O-],i,i,?,i,5µM,i
COc1cc(/C=N/NC(=O)c2ccc(CN(C)S(=O)(=O)c3ccc(C)cc3)cc2)ccc1O,i,i,15.8µM[quencher],i,?,i
Cc1cc(/C=C2\SC(=Nc3ccc(F)cc3)NC2=O)c(C)n1-c1ccc(S(N)(=O)=O)cc1,i,i,?,i,14µM,i
CCN1C(=O)/C(=C2\C=Cc3ccccc3N2CC)SC1=S,i,i,?,i,6.3µM,i
Cc1cccc(NC(=O)c2cc(S(=O)(=O)N3CCCCC3)c[nH]2)c1C,i,?,i,nt,i,i
Cc1ccc2nc(-c3ccc(O)cc3)c(Nc3ccc4c(c3)OCCO4)n2c1,i,i,25µM[quencher],i,?,i
CCOC(=O)/C(=C\c1cccc(O)c1)c1nc2sc(C)c(C)c2c(=O)[nH]1,i,?,i,i,20µM,i
SMILES,TRb-SRC2 inh,Tau fibril FP,Tau fluor cs,GoLoco inh red,Tau ThT inhib,TR SRC2 fluor cs
Cc1cc(C(=O)CSc2nnnn2-c2ccc(O)cc2)c(C)n1Cc1ccc2c(c1)OCO2,i,11.2µM,7.94µM[quencher],i,i,i
CN1CCN(c2ccc(NC(=O)c3sc4ccccc4c3Cl)cc2)CC1,i,i,?,i,5µM,i
C=CCNc1nc(-c2sc(NC(C)=O)nc2C)cs1,i,i,i,i,?,i
Cc1cc2nc(CS)[nH]c2cc1C,i,i,i,i,32µM,i
COc1ccccc1OCCOCCn1cnc2ccccc2c1=O,i,i,i,i,i,i
O=c1[nH]c(=O)c2nnc(N/N=C\c3ccc(O)cc3)nc2[nH]1,i,i,i,i,4µM,i
COC(=O)c1cnc(NCc2ccc(F)cc2)c2ccccc12,i,?,?,nt,i,i
COC(=O)Cc1c(C)c2ccc3c(c2oc1=O)CN(Cc1ccc(C)cc1)CO3,i,i,i,nt,i,i
COc1ccc(CCNC(=O)c2c(Nc3ccccc3C)sc(C(=O)c3ccccc3)c2N)cc1OC,i,?,?,nt,?,i
CN1CCN(c2ccc(NC(=O)c3cccc(OCc4ccccc4)c3)cc2)CC1,i,?,14µM[quencher],i,?,i
CN1CCN(NS(=O)(=O)c2cccs2)CC1,i,?,i,i,13µM,i
COc1ccc(N(CC(=O)NCc2ccc(F)cc2)S(=O)(=O)c2c(C)noc2C)cc1,i,i,i,nt,i,i
O=[N+]([O-])c1ccc(O)c(Nc2ncnc3ccc(Br)cc23)c1,i,i,i,i,16µM,i
CC(C(=O)NCCc1nc2ccccc2[nH]1)n1cc([N+](=O)[O-])cn1 (stereo not drawn),i,i,i,i,i,i
Cc1ccccc1NC(=O)CSc1n[nH]c(-c2ccco2)n1,i,i,i,i,i,i
CC(C)(C)S(=O)(=O)/C(C#N)=N/Nc1ccc(C#N)cc1,i,i,i,i,i,i
CN(C)c1cccc(C(=O)NNC(=S)NC2CC3CCC2C3)c1 (stereo not drawn),i,i,i,i,i,i
Cc1c(C(=O)N2CCC(C)CC2)c(S(=O)(=O)NCc2ccccc2)c(C)n1C,i,i,i,nt,i,i
COc1ccccc1N(CC(=O)N(CC(C)C)CC(C)C)S(=O)(=O)c1cccs1,i,i,i,i,i,i
CCOC(=O)c1c(C)nc2c(c1-c1cc(OC)ccc1OC)C(=O)c1ccccc1-2,i,i,i,i,i,i
CCCCn1c2ccccc2c2nnc(SCC(=O)NC3=NN=C(c4ccccc4)CS3)nc21,i,?,i,nt,?,i
CCN(CC)c1nc(N)c2c(N)nc3c(c2c1C#N)CC(c1ccccc1)O3 (stereo not drawn),i,i,32µM[quencher],i,?,i
Cc1ccc(C(=O)Nc2ccc(N3CCCC3)cc2)cc1,i,i,i,i,?,i

# Screening data (PubChem BioAssay)
